From PubChem
Anaer choline gr = choline-fed anaerobic bacterial growth inhibition. Gram-negative bacterium anaerobic choline minimal medium, absorbance growth; active compounds read low. calls only. 0.2% of 55,000 active. AID 1963822; call rule not given here
* marks the source's active call; other numbers are inactive results; i = inactive; + = active, no number; ! = repeats disagree. Only a selection was taken, and hits are over-represented in it overall.

SMILES	Anaer choline gr
CCc1nnc(-c2cn(CC(=O)NCc3cc(OC)ccc3OC)c3ccccc23)o1	i
CCCCNC(=O)CSc1nc(-c2ccc(C(C)C)cc2)no1	+
O=C(O)CCC/C=C\C[C@@H]1[C@@H](/C=C/[C@@H](O)COc2cccc(C(F)(F)F)c2)[C@H](O)C[C@@H]1O	+!
NC(N)=NC(=O)Cc1c(Cl)cccc1Cl	i
Cc1cc(N2CCCCC2)n2nc(CN3CCN(C(C)C)CC3)nc2n1	i
O=C(c1cnc2ccccc2c1NCc1ccc(Cl)cc1)N1CCOCC1	i
O=C(Nc1cnn(-c2ncc(N3CCCC3)cn2)c1)NC1CCCC1	i
Cc1nc(-c2cc(NC(=O)CNC(=O)c3ccccc3)c(C)s2)no1	i
O=C(CN1CCN(C(=O)Nc2ccc(F)cc2)CC1=O)NCc1cccc(Cl)c1	i
CCc1ccc(NC(=O)Nc2c(-c3ccccc3)[nH]c3ccccc23)cc1	+
Cc1nc(-c2ccc(C)c(S(=O)(=O)NCC(=O)Nc3ccc(Cl)cc3)c2)no1	i
CCCCC[C@H](O)CC[C@H]1[C@H](O)CC(=O)[C@@H]1CCCCCCC(=O)O	+!
O=C1c2cccnc2C(=O)N1Cc1ccc(S(=O)(=O)N2CCN(C3CCCCC3)CC2)cc1	i
CO[C@@]12[C@H](COC(N)=O)C3=C(C(=O)C(C)=C(N)C3=O)N1C[C@@H]1N[C@@H]12	+!
O=C(Nc1cccc(Cl)c1)c1nnc(C2CCCN(C(=O)Nc3ccccc3Cl)C2)s1 (stereo unspecified)	i
NC(=O)Cn1nc2n(Cc3cccs3)c(=O)c3sccc3n2c1=O	i
CO/N=C(\C(=O)N[C@@H]1C(=O)N2C(C(=O)[O-])=C(C[N+]3(C)CCCC3)CS[C@H]12)c1csc(N)n1	+
CCS(=O)(=O)c1nc2ccc(NS(=O)(=O)c3cccc(F)c3)cc2s1	i
CC/C=C\C/C=C\C/C=C\CCCCCCCCCCCC(=O)O	+
Cc1nc2scc(C)n2c(=O)c1NC(=O)C(C)C	i
CCC(Sc1nc2ncccc2[nH]1)C(=O)Nc1ccc(Br)cc1 (stereo unspecified)	i
O=C(CSc1nnc(-c2cccnc2)o1)Nc1ccc2c(c1)OCO2	+
CC(=O)Nc1cccc(C(=O)N(CCC(=O)N2CCNCC2)C(C)C)c1	i
O=S(=O)(c1cc(-c2nc(-c3ccc(Cl)cc3)no2)cs1)N1CCCC1	i
O=C(Nc1ccc2c(c1)OCO2)Nc1ccc2nc3n(c(=O)c2c1)CCCC3	i
SMILES	Anaer choline gr
Cc1sc2cc(C(=O)N3CCC4(CC3)OCCO4)[nH]c2c1CN1CCCCC1	i
CC(C)c1nnc(-c2ccc(S(=O)(=O)N3CCN(C(C)C)CC3)o2)o1	i
COc1ccc(-c2cc(C(=O)N3CCN(S(=O)(=O)c4ccc(C(C)(C)C)cc4)CC3)[nH]n2)cc1	i
CCOC(=O)c1c(NC(=O)c2cc(CC)on2)sc2c1CCCC2	i
CCN(CC)C(=O)Cn1c(=O)n(Cc2ccccc2)c(=O)c2c1c(C)nn2CC	i
O=C(CCc1nc(-c2cccnc2)no1)Nc1ccccc1Cl	i
CN(C)CC/C=C1\c2ccccc2Sc2ccc(Cl)cc21	i
CCOc1ccc(NC(=O)C(C)Sc2nc3c(c(=O)[nH]2)CCCC3)cc1 (stereo unspecified)	i
CC(=O)Nc1sc2c(c1-c1nc3ccccc3s1)CCN(C(C)C)C2	i
O=C(Nc1cnn(-c2ncc(N3CCSCC3)cn2)c1)C1CCOC1 (stereo unspecified)	i
Cc1ccc(NC(=O)c2nn(C)c3c2COc2ccccc2-3)c(Br)c1	i
O=C(c1coc(-c2ccccc2)n1)N1CCCN(Cc2noc(-c3ccccc3)n2)CC1	i
Cc1ccc(-c2nc(C)cc3nn(CC(=O)Nc4cccc(Br)c4)c(=O)n23)cc1	i
O=C(NCCc1ccc(Cl)cc1)c1cccc(NC(=O)N2CCCCc3ccccc32)c1	i
CCCOc1ccc(C2NCCc3c2[nH]c2ccccc32)cc1OC (stereo unspecified)	i
c1ccc(N2CCN(c3ncnc4c3CCC4)CC2)nc1	i
CCc1ccc(-c2[nH]c3ccccc3c2NC(=O)Nc2cccc(C(=O)OC)c2)cc1	i
CC(=O)Nc1onc(C)c1-c1ccc(C)c(S(=O)(=O)Nc2cccc(Cl)c2)c1	i
CCOc1ccc(CN2CCCC2c2c(C)noc2C)cc1OCC (stereo unspecified)	i
O=C(CCC(=O)N1CC=C(c2c[nH]c3ccccc23)CC1)NCc1cccc(Cl)c1	+
O=S(=O)(c1ccc(Cl)c(-c2nnc(-c3ccccc3)o2)c1)N1CCN(c2ccccn2)CC1	i
Cc1ccc(-c2noc3ncnc(N4CCC(C(=O)N(C)c5cc(C)ccc5C)CC4)c23)cc1	i
CC(C)(C)c1ccc(S(=O)(=O)/C=C/C#N)cc1	+
O=[N+]([O-])c1ccc2c(c1)S(=O)(=O)C=C2	+!
Cc1cc(-c2cc(S(=O)(=O)NC3CCCCC3)c(C)s2)on1	i
SMILES	Anaer choline gr
CC(C)OCCCNC(=O)C1CCN(c2ncnc3c2oc2ccccc23)CC1	i
O=C(Nc1ccc2c(c1)OCO2)c1ccc(N2C(=O)CCS2(=O)=O)cc1	i
CCCCC/C=C\C/C=C\CC1OC1C/C=C\CCCC(=O)O (stereo unspecified)	i
CCc1onc(C)c1C1CCCN1C(=O)c1cc(C2CC2)on1 (stereo unspecified)	i
O=C(Nc1ccccc1Br)N1CCN(c2ccc(=O)n(-c3ccc(F)cc3)n2)CC1	i
Cc1oc2ncnc(N3CCCCC3)c2c1C(=O)Nc1cccc(Cl)c1	i
CC(C)c1nnc(-c2ccc(S(=O)(=O)N3CCCC3)o2)o1	i
COc1cccc(-c2csc(Cc3nc(-c4cccc(C)c4)no3)n2)c1	i
CN(C)C(=O)c1ccc2c(c1)N(CC(=O)NCCCN1CCCCC1)C(=O)C1CCCCN21 (stereo unspecified)	i
COC(=O)c1cccc(NC(=NCc2ccncc2)NC(=O)c2ccc3c(c2)OCO3)c1	i
O=c1onc2n1-c1cc(Br)ccc1OC2	+
O=C1C(=O)N(Cc2ccccc2)CCN1CC(=O)N1CCc2ccccc21	i
CCN1CCCC1CNC(=O)c1c(O)c(Cl)cc(Cl)c1OC (stereo unspecified)	i
